Drawing on PubChem BioAssay AID2546 (National Center for Advancing Translational Sciences (NCATS), 2010), this text covers Potency and activity, negative = inhibition for 72 compounds.

Among all 310,000 compounds or so, about 11,000 (3.5%) were called active. About 8% were inconclusive and are not listed. The list comes from a sample in which actives are over-represented; it also holds similar structures and randomly drawn compounds. A call without a number means that no potency is given here. A number with no mark means an inactive call. Calls follow the shape of the dose curve; as a rule, active = well fitted inhibition curve with a large enough effect; inconclusive = small, poorly fitted or top-dose-only effect, or effect the other way; inactive = flat fitted curve, though single readings scatter.
Potency is read from the fitted curve at half-maximal effect.

This experiment can be described thus: VP16 counterscreen qHTS for inhibitors of ROR gamma transcriptional activity.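 Also: Gal4-VP16 expression switched on by copper sulfate through the metallothionein promoter; nearly all actives have a fitted effect of over 50% in size.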 The settings on record: Drosophila S2 Gal4-VP16 UAS-luciferase, luminescence, 20 h; series mostly up to 53.6 µM.
Turning to `O=C(CN1CCOC1=O)N1CCCC(Nc2ccc(F)c(F)c2)C1` (configuration not stated), the Potency result is “inactive”.

With `Nc1nonc1-n1nnc(C(=O)N/N=C/C2CCCCC2)c1-c1ccccc1`, the Potency result was “inactive”.

Consider `CCOC(=O)c1c(NC(=O)c2ccc(S(=O)(=O)N(C)CC3CCCO3)cc2)sc2c1CC(C)(C)NC2(C)C` (configuration not stated), for which the Potency result is “inactive”.

For `FC(F)(F)c1cccc(N/N=C/c2ccccc2)c1`, the Potency result was “inactive”.

Regarding `CC1CCN(CC(=O)Nc2nccs2)CC1`, the Potency result was “inactive”.

Take `COC(=O)[C@H](Cc1ccccc1)NC(=O)Nc1ccc(OC)cc1`: the Potency entry was “inactive”.

For `Cc1cc(N/C=C\C(=O)c2ccc(Cl)c(Cl)c2)no1`, the Potency result was “inactive”.

Take `COc1ccc(C(=O)NC(=S)NC2CCCCC2)cc1`: the Potency is 6.31 µM (active).

Regarding `COc1cc(C(=O)N2CCN(C3CCC(C)CC3)CC2)cc(OC)c1OC` (configuration not stated), the Potency entry is “inactive”.

With `CC(C)CC(O)C1CCN(C(=O)CCc2nnc(-c3ccc4c(c3)OCO4)o2)CC1` (configuration not stated), the Potency result was “inactive”.

With `COc1cccc(C(=O)N/N=C(\C)c2cccc(NC(=O)c3ccc(F)cc3)c2)c1OC`, the Potency result was “inactive”.

For the compound `COc1ccc(CCC(C)N2CCc3ccccc3C2)cc1` (configuration not stated), the Potency entry is “inactive”.

Regarding `C/C(=C\C(=O)c1ccc(Br)cc1)N1CCCCC1`, the Potency entry is “inactive”.

Consider `S=C(NN=C1CCN(Cc2ccccc2)CC1)NC1CCCCC1`, for which the Potency result was “inactive”.

Turning to `Cc1ccc(/C=N/NC(=O)c2cc3ccccc3cc2O)o1`, the Potency was 1.58 µM (active).

Consider `COc1ccc(/C=N/NC(=O)c2cccc(C(F)(F)F)c2)cc1`, for which the activity, negative = inhibition was 6.66% [at 10 µM].

As to `COc1ccc(/C=C2/C(=O)N(c3ccccc3)N=C2C)c(OC)c1`, the Potency entry was “inactive”.

In the case of `COc1cccc(N(CC(=O)NCc2ccccc2)C(=O)CCC(=O)Nc2nccs2)c1`, the Potency entry was “inactive”.

For the compound `COc1cc(NS(=O)(=O)c2ccc(N=Cc3c(C)[nH]n(-c4ccccc4)c3=O)cc2)nc(OC)n1`, the Potency result is “inactive”.

With `CCCOC(=O)Nc1sc2c(c1C(=O)OCC)CCC2`, the Potency entry was “inactive”.

For the compound `CCN(CC)S(=O)(=O)c1ccc(-c2cn3ccc(C)cc3n2)cc1`, the Potency entry is “inactive”.

With `COc1ccc(Sc2nc(-c3ccccc3)ncc2OC)cc1`, the Potency result is “inactive”.

With `COCc1cc(C)n(CC(=O)NCC2CCCO2)c(=O)c1C#N` (configuration not stated), the Potency entry was “inactive”.

As to `COc1ccc(Nc2nc(=O)[nH]nc2C)cc1`, the Potency result was “inactive”.

For the compound `CCc1ccc(N(CC(=O)Nc2sc3c(c2C(=O)OC)CCCC3)S(C)(=O)=O)cc1`, the Potency result is “inactive”.

In the case of `O=C(Nc1cccc(F)c1)NC1CCCCCCC1`, the Potency entry was “inactive”.

As for `Cc1cc(=O)[nH]c(Nc2cccc(Br)c2)n1`, the Potency result is “inactive”.

`Cc1n[nH]c(=O)n1-c1ccc(C(C)C)cc1`: the Potency entry is “inactive”.

Turning to `N=c1oc2ccccc2cc1C(=O)N/N=C/c1ccccc1`, the Potency entry is “inactive”.

Take `Cc1cccc(NC(=O)c2cccnc2Cl)n1`: the Potency result was “inactive”.

Regarding `CCCCNc1nc2c(c(=O)n(C)c(=O)n2C)n1Cc1cccc(OC)c1`, the Potency was 4.47 µM (active).

Take `O=C(c1ccccc1F)N(Cc1ccccc1)Cc1ccccc1`: the Potency entry is “inactive”.

Turning to `Cc1cccc([C@@H]2[C@@H]3C(=O)N(Cc4ccccc4)C(=O)[C@@H]3[C@]3(C)C(=O)N(c4ccc(Br)cc4)C(=O)N23)c1`, the Potency result is “inactive”.

As to `C=CCn1c(C)cc(C2=NNC(=NCC)SC2)c1C`, the Potency was 1 µM (active).

As to `O=C(NNC(=S)Nc1ccc(F)cc1)[C@H]1C[C@@H]1c1ccccc1`, the Potency entry was “inactive”.

For `O=C(N/N=C/c1c[nH]c2ccccc12)c1cc2ccccc2o1`, the Potency entry is “inactive”.

As for `CN(C)S(=O)(=O)c1ccc(Oc2ccc(S(=O)(=O)N(C)C)cc2)cc1`, the Potency was 3.16 µM (active).

On to `O=C1CN(C(=O)c2cc(F)cc(F)c2)c2ccccc2N1`, for which the Potency entry was “inactive”.

For `COC(=O)/C=C\C(=O)Nc1cccc([N+](=O)[O-])c1`, the Potency was 1.26 µM (active).

`FC(F)(F)Oc1ccc(NC(=S)NCc2ccccc2)cc1`: the Potency is 11.2 µM (active).

With `Cc1cccc(NS(=O)(=O)c2ccc(C(=O)NCC(C)(C)N3CCOCC3)cc2)c1C`, the Potency entry is “inactive”.

Consider `C=C(C(C)=O)C(O)c1cccs1` (configuration not stated), for which the Potency entry is “inactive”.

For the compound `CCOc1ccccc1N1C(=O)CC(Sc2nccc(C)n2)C1=O` (configuration not stated), the Potency was 17.8 µM (active).

For the compound `O=C(NCC(=O)N1CCN(c2ncc(C(F)(F)F)cc2Cl)CC1)c1ccc(Br)o1`, the Potency entry was “inactive”.

With `Cc1nc(Cl)cc(N/N=C/c2ccccc2)n1`, the Potency entry was “inactive”.

In the case of `CCOc1cc(/C=N/Nc2cc(C)nc3ccc(C)cc23)ccc1O`, the Potency result is “inactive”.

Consider `CC1C(=O)N(Cc2ccccc2)c2ccccc2N1C(=O)c1ccccc1` (configuration not stated), for which the Potency entry is “inactive”.

As for `COc1ccc(OC)c(NC(=O)c2ccc3c(c2)C(=O)N(c2ccc(OC(C)=O)cc2)C3=O)c1`, the Potency entry is “inactive”.

For `Cc1nc2ccccc2cc1OCc1ccc(F)cc1`, the Potency is 6.31 µM (active).

`O=C(NCCOc1ccccc1)c1ccccc1`: the Potency result was “inactive”.

In the case of `S=C(NCCc1ccccc1)Nc1ccccc1`, the Potency was 17.8 µM (active).

In the case of `CC(=O)C1(C)N(O)C(C)(C)C(c2cccs2)=[N+]1[O-]` (configuration not stated), the Potency is 10 µM (active).

As for `Cc1cc(=O)[nH]c(=S)[nH]1`, the Potency result was “inactive”.

For `COc1cc(SC)ccc1C(=O)N(Cc1ccccc1)c1ccccc1`, the Potency result was “inactive”.

For `COC(=O)c1ccc(COC(=O)c2cnc(Cl)c(Cl)c2)cc1`, the Potency result is “inactive”.

On to `CN1C/C(=C/c2cccs2)C(=O)/C(=C\c2cccs2)C1`, for which the Potency result is “inactive”.

For `O=C(N/N=C/c1ccc(O)cc1)/C(=C/c1ccc([N+](=O)[O-])cc1)NC(=O)c1ccccc1`, the Potency result was “inactive”.

Consider `COc1c(O)cc2oc(-c3ccc(O)c(O)c3)cc(=O)c2c1O`, for which the Potency result was “inactive”.

For the compound `CN1CCN(S(=O)(=O)c2ccc(NC(=S)NC(=O)C3CC3)cc2)CC1`, the Potency entry is “inactive”.

With `CN(C(=O)COC(=O)c1nc(Cl)ccc1Cl)C1CCS(=O)(=O)C1` (configuration not stated), the Potency entry was “inactive”.

With `CCC(C(=O)NCCC(C)C)N(Cc1ccccc1Cl)C(=O)c1snc(C(N)=O)c1N` (configuration not stated), the Potency entry was “inactive”.

For the compound `COc1ccccc1C(=O)N1CC2(C)CC1CC(C)(C)C2` (configuration not stated), the Potency entry was “inactive”.

For `Cn1c(Cn2nnc3ccccc32)nnc1SCC(=O)c1ccccc1F`, the Potency is 7.08 µM (active).

`CCC1(CC)NC(=O)N(Cc2nc3ccccc3s2)C1=O`: the Potency was 3.55 µM (active).

On to `CC(CCc1ccc(O)cc1)NCc1ccc(Cl)cc1Cl` (configuration not stated), for which the Potency result was “inactive”.

`CN1CCN(C(=O)CCc2nc(-c3ccc(Cl)cc3)no2)CC1`: the Potency entry is “inactive”.

For `CCC1Oc2ccccc2N(CC(=O)NCCCN2CCN(CC)CC2)C1=O` (configuration not stated), the Potency entry is “inactive”.

Regarding `COC(=O)C1[C@H]2SC(C)(C)C(C(=O)OC)N2C(=O)N1Cc1nc2ccccc2s1` (some centres not stated), the Potency entry is “inactive”.

Regarding `O=C(O)c1ccc(NC(=O)c2cn(-c3ccccc3)nc2-c2ccc(Cl)cc2)cc1`, the Potency entry is “inactive”.

For the compound `Cc1ccc(NC(=O)C2CCN(S(=O)(=O)c3ccc4c(c3)NC(=O)CO4)CC2)cc1C`, the Potency result was “inactive”.

As for `COc1cccc(CNC(=O)C2CCCN(c3ncnc4c3nc3n4CCCCC3)C2)c1` (configuration not stated), the Potency result was “inactive”.

Consider `C/C(=N\NC(=O)c1ccoc1C)c1ccccc1O`, for which the Potency is 0.708 µM (active).
